Results: PubChem BioAssay AID588774 (The Scripps Research Institute Molecular Screening Center, 2011)
Calls of active or inactive are those of the source.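 The calls were made as follows: active = target enzyme inhibited at least 50% at a set dose, and selective over every off-target enzyme by a set factor; inactive = weaker inhibition or too little selectivity.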

Experiments:
[1] = competitive ABPP of pPAFAH versus proteome hydrolases – biochemical, gel-based, FP-Rh fluorescence, complex proteome, SAR compounds, selectivity assay for pPAFAH inhibitor project, SAR follow-up (AID 588774); conditions: MW 32 kDa, anti-targets inhibited, at 10 µM;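 as to inhibition: 0% = DMSO-only band intensity and 100% = blank gel background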
[2] = tested on: MW 32 kDa; assay: as above; conditions: at 10 µM, stronger effect = higher value

Row | Structure (SMILES) | anti-target count [1] | inhibition [2]
1 | Cc1cc(N2CCN(C(=O)Oc3ccc(C(F)(F)F)cc3)CC2)c2ccccc2n1 | 1 | 0% (inactive)
2 | Cc1cc(N2CCN(C(=O)n3ncc(-c4ccc(OC(F)(F)F)cc4)n3)CC2)c2ccccc2n1 | 9 | 87% (inactive)
3 | Cc1cc(N2CCN(C(=O)n3ncc(-c4ccc(Cl)c(Cl)c4)n3)CC2)c2ccccc2n1 | 8 | 50% (inactive)
4 | Cc1cc(N2CCN(C(=O)n3ncc(-c4ccccc4)n3)CC2)c2ccccc2n1 | 9 | 72% (inactive)
5 | Cc1cc(N2CCN(C(=O)Oc3noc4cc(Cl)ccc34)CC2)c2ccccc2n1 | 4 | 0% (inactive)
6 | Cc1cc(N2CCN(C(=O)Oc3ccc([N+](=O)[O-])cc3)CC2)c2ccccc2n1 | 2 | 0% (inactive)
7 | COc1ccc(-c2cnn(C(=O)N3CCN(c4cc(C)nc5ccccc45)CC3)n2)cc1 | 8 | 67% (inactive)
8 | Cc1cc(N2CCN(C(=O)Oc3ccc(-c4ccc(Br)cc4)cc3)CC2)c2ccccc2n1 | 0 | 0% (inactive)
9 | Cc1cc(N2CCN(C(=O)Oc3ccc(-n4cccc4)cc3)CC2)c2ccccc2n1 | 0 | 0% (inactive)
10 | Cc1cc(N2CCN(C(=O)Oc3ccc(-c4ccccc4)cc3)CC2)c2ccccc2n1 | 0 | 0% (inactive)
11 | O=C(Oc1noc2cc(Cl)ccc12)N1CCOCC1 | 3 | 30% (inactive)
12 | O=C(Oc1noc2cc(Cl)ccc12)N1CCCCC1 | 2 | 0% (inactive)
13 | Cc1cc(N2CCN(C(=O)n3oc4cc(Cl)ccc4c3=O)CC2)c2ccccc2n1 | 3 | 0% (inactive)
